Screening results from PubChem BioAssay.
TDP1 cell CPT = growth inhibition of DT40 Tdp1-/-;hTDP1 cells with camptothecin (screen for TDP1 inhibitors). chicken DT40 Tdp1-/-;hTDP1 cells + 20 nM CPT, ATP luminescence, 48 h. Potency, µM (titrated, usually from 46.2 µM), for the others: top-dose activity change, negative = growth inhibition, actives largely listed as inhibitors. 420,000 compounds, 12% hits. AID 686979; also: potency is read from the fitted curve at half-maximal effect; nearly all actives have a fitted effect of over 55% in size
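Cell growth measured by CellTiter-Glo luminescence after a minimum 48 h, 37 C compound exposure with 20 nM CPT in Tdp1-knockout DT40 cells stably expressing hTDP1, seeded 400/well; qHTS titration format.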
Six1-Eya2 inh = Six1/Eya2 interaction inhibition. activity change, % (test concentration not listed). AID 651725. 360,000 compounds, 0.56% hits. AlphaScreen GST-Six1/His-Eya2 binding, biochemical; hits give low values. Q15475+O00167; in the data active = activity change below about -65%; inconclusive = mostly about -30% to -63%
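Six1/Eya2 binding was read as AlphaScreen signal after compounds were pinned into GST-Six1 plus His-tagged Eya2 (5X stock 250/500 nM) in pH 8.0 Tris/NaCl/TCEP buffer, beads added, then incubated 1 h, 37 C, dark.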
CtBP-E1A inh = inhibitors of CtBP/E1A interaction. activity change, % (no concentration beside the values). 340,000 compounds, 0.49% hits. AlphaScreen GST-E1A/His-CtBP binding, 1536-well; hits give low values; in the data active = activity change below about -65%; inconclusive = mostly about -30% to -63%
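GST-E1A and His-tagged CtBP (125 nM each as 5X stock) were preincubated with pin-transferred compound for 2 h at 37 °C in the dark, then glutathione donor and nickel acceptor beads were added for 1 h before AlphaScreen reading.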
IL1B secr inh = inflammasome signaling inhibition, IL-1 beta readout | THP-1 LPS/ATP IL-1B secretion, AlphaLISA, 16 h; hits give low values | activity change, % at 57.5 µM | 360,000 compounds, 4.7% hits | AID 743279; in the data active = activity change below about -50%; inconclusive = mostly about -30% to -49%
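Secreted IL-1B measured by AlphaLISA bead assay after 16 h compound exposure of THP-1 cells; compounds (final up to 57.5 uM) added 1 h before LPS (250 ng/mL) and ATP (1.25 mM) stimulation; lower signal means less secretion.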
TDP1 block = blocks human tyrosyl-DNA phosphodiesterase 1; recombinant TDP1, AlphaScreen DNA substrate cleavage; Potency, µM (series often up to 130 µM), for the others: at the top dose activity change, negative = inhibition, hits mostly inhibitors; 350,000 compounds, 0.28% hits; also: potency is read from the fitted curve at half-maximal effect; nearly all actives have a fitted effect of over 40% in size
Target sequence (Q9NUW8 whole entry, looked up): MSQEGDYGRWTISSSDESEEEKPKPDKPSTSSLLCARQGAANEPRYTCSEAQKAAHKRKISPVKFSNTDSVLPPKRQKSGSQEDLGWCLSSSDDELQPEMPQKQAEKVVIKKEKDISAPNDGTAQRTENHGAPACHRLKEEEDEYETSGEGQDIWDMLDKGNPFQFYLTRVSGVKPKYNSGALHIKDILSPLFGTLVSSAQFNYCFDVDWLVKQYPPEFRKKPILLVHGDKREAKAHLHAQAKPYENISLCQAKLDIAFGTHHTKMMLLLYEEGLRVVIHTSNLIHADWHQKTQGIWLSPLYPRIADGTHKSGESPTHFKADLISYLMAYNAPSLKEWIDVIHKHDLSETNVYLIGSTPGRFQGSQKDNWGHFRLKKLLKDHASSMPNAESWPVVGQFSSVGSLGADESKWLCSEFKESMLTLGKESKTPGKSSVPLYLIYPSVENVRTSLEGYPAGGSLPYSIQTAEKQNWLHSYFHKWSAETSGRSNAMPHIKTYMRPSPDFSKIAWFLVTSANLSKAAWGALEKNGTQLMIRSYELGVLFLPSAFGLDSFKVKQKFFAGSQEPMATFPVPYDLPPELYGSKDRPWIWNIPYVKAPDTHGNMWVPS
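Steps: enzyme plus compound, 15 min RT; add biotin/phosphotyrosine-FITC oligonucleotide (15 nM final), react 5 min; add donor/acceptor beads (10 ug/ml final), 10 min; read AlphaScreen. Tdp1 at 1 nM final.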
DT40 TDP1 no CPT = qHTS for Inhibitors of human tyrosyl-DNA phosphodiesterase 1 (TDP1): qHTS in cells in absence of CPT | Potency, µM (titrated, usually from 46.2 µM), without a hit: top-dose activity change, negative = growth inhibition, actives largely listed as inhibitors | DT40 Tdp1-/- hTDP1 cells, no CPT, ATP luminescence, 48 h | AID 686978, 2013 | 420,000 compounds, 15% hits; also: potency is read from the fitted curve at half-maximal effect; nearly all actives have a fitted effect of over 55% in size
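Cells were dispensed at 400 per well, compounds added by pin tool, plates incubated ≥48 hr at 37 °C, then CellTiter-Glo added for 30 min at room temperature before luminescence reading. Line: DT40 Tdp1-/- complemented with hTDP1; camptothecin omitted.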
Starred values were filed as active, the others as inactive; ? = inconclusive; nt = no result shown; [ ] = remark or other dose. In the library only some 18% were active in any assay of this set; here they are far more common. Unless noted, calls follow the shape of the dose curve; as a rule, active = well fitted curve in the direction sought with a large enough effect; inconclusive = small, poorly fitted or top-dose-only effect, or another doubt; inactive = no such curve, though single readings can be large; an effect the other way counts as inactive or inconclusive. % is scaled to controls: 0 for no effect and ±100 for the full control effect.

SMILES	TDP1 cell CPT	Six1-Eya2 inh	CtBP-E1A inh	IL1B secr inh	TDP1 block	DT40 TDP1 no CPT
S=C(S)N1CCCC1	0.06µM*	-1	2	5	3%[56.1 µM]	0.053µM*
COC(=O)C1=C(c2ccc(OC)c(OC)c2)C[C@@H]2CC[C@H]1N2C(=O)N1CCOCC1	21µM*	4	4	9	-3%	?
OCC(Cl)CCl (centres undefined)	-1%	4	-8	-6	0%	4%
S=C(c1ccc(Cl)cc1)N1CCOCC1	?	3	6	3	2%	-4%
CC(=O)OC1(Cc2ccccc2)CN2CCC1c1ccccc12 (centres undefined)	?	3	1	0	7%	?
OC(c1ccc(Cl)cc1)(c1cncnc1)c1ccccc1Cl (centres undefined)	nt	nt	nt	nt	5%	nt
Cc1c(N=Cc2c(O)n(Cc3ccc(F)cc3)c(=O)[nH]c2=O)c(=O)n(-c2ccccc2)n1C	-8%	-2	8	-5	-2%	4%
COc1nc2ccccc2c(=O)n1-c1ccc(Cl)cc1	?	0	9	17	11%	-25%
CN(C)C1(CNC(=O)c2ccc(NS(=O)(=O)c3ccc(Cl)c(Cl)c3)cc2)CCCCC1	?	8	1	-17	4%	?
COC(=O)C1=C(c2cccc(Cl)c2)C[C@@H]2CC[C@H]1N2C(=O)NCC1CC1	16µM*	6	-22	22	-1%	?
COc1ccccc1C1SCC(=O)Nc2c1c(C)nn2-c1cccc(C)c1 (centres undefined)	?	nt	nt	nt	6%	?
CCOC(=O)[C@]12Cc3cc(OC)ccc3[C@H]1N(Cc1ccccc1)C(=O)c1cc(F)c(F)cc12	?	2	3	-21	nt	?
CN(CC(=O)Nc1cccc(F)c1)CC(=O)Nc1cccc(S(=O)(=O)N(C)c2ccccc2)c1	23µM*	-2	-3	-79*	nt	23µM*
Cc1nc(Cl)sc1C(=O)Nc1ccc2ccccc2c1	4%	-13	-1	-8	0%	-26%
CC(C)Oc1ccc(CCN)cc1Cl	5.2µM*	2	3	4	2%	5.8µM*
CCOC(=O)CNC(=O)CNC(=O)c1nn(-c2ccc(OC)c(Cl)c2)c(=O)c2ccccc12	?	-2	-15	-2	1%	-5%
COP(=S)(OC)Oc1ccc(S(=O)(=O)N(C)C)cc1	9%	nt	nt	nt	9%	5%
COCCNC(=O)Cn1cc(/C=C2\C(=O)NC(=O)N(c3ccccc3F)C2=O)c2ccccc21	-19%	-3	-1	37	nt	-2%
O=S(=O)(c1ccc(Cl)cc1)N1Cc2cc(Br)ccc2-n2nncc2C1	21µM*	7	8	6	nt	23µM*
CCCCN1C(=N)C(CC)(CC)C(=O)NC1=O	3%	10	-5	-2	5%	-9%
O=C(CF)NC(Nc1cccc2cccnc12)C(Cl)(Cl)Cl (centres undefined)	?	-8	-3	24	2%	?
CC[C@H]1CN(C)CCc2c([nH]c3ccccc23)C(=O)C[C@@H]1/C(=C\OC)C(=O)OC	29µM*	-27	-16	-7	nt	-19%
CC1([N+](=O)[O-])COP(=O)(Nc2cccc(F)c2)OC1 (centres undefined)	-2%	102	62	22	nt	6%
CCCCn1nnnc1C(C1CC1)N1CCC2(CC1)C(=O)NCN2c1ccccc1 (centres undefined)	?	-4	0	3	nt	?
